The results in this text go back to PMC7819943, “Rice protein-binding microarrays: a tool to detect cis-acting elements near promoter regions in rice”.

Over roughly 68,000 sequences, “fluorescence intensity (a.u.)” has its median near 9,100; the highest 2% begin near 16,000. The entries come from a sample that favours the highest values as a whole.

OsWRKY34, sequence (Q0JBA9 entry or part of it): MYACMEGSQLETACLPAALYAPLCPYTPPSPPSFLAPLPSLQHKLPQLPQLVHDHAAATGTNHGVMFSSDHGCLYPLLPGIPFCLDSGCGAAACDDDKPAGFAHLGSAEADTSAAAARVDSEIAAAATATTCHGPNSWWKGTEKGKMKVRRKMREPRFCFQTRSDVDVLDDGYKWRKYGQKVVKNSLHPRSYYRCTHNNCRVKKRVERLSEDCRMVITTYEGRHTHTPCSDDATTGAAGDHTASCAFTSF

This test deals with OsWRKY34 (Oryza sativa, UniProt Q0JBA9 1-250). Put plainly: protein-binding microarray (RPBM); PBS, 2% BSA, 51.3 ng/ul salmon testes DNA, 50 uM zinc acetate, 200 nM TF, 25 C, 1 h; high values mean tight binding. To be noted: protein: recombinant; tags: N-terminal polyhistidine and DsRed monomer fusion (pET32a); label: CyDye5-dUTP incorporated in the synthesized complementary strand; 3' TTTTT single-stranded linker to array surface; dsDNA, one strand shown. In a few lines:
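The binding signal for each feature is its fluorescence intensity in arbitrary units. An Axon 4000B scanner was used to read a custom Agilent array that had been made double-stranded with Cy5-dUTP primer extension, blocked with 2% BSA, incubated at 25 °C for 1 h with 200 nM protein in PBS, 2% BSA, salmon testes DNA and 50 µM zinc acetate, and washed. The protein was an N-terminal polyhistidine–DsRed transcription factor fusion from E. coli BL21-CodonPlus, purified on Ni–NTA.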
Take “GTGGAATCGTTCGTTCTTGACTTCACCTACCAAGATTTGCCGGAGTCACCTAGTGCAG”: the binding signal was 8640 fluorescence intensity (a.u.).

As to “GGGCCCCAGTCAGGGTGCGGGGCCACGGAGGGGTCGGGGACGGAGTCACCTAGTGCAG”, the binding signal is 9260 fluorescence intensity (a.u.).

Turning to “TACTACTGTACTACTCTCAGTCTCTCGGCTTCTAGACTAGCGGAGTCACCTAGTGCAG”, the binding signal was 8600 fluorescence intensity (a.u.).

“TCCTTGTATGAATCCATTGCCTTGCTTCTGCTTGCCCATTCGGAGTCACCTAGTGCAG”: the binding signal is 8530 fluorescence intensity (a.u.).

With “CAGCCCGCCGCCCCGCCCCGCCCCGCCGCAGGTCATTGACCGGAGTCACCTAGTGCAG”, the binding signal is 16400 fluorescence intensity (a.u.).

Take “ATCCCGTTGCGTCCCATTTTCCTCGCCCTCGTCGCTAGTTCGGAGTCACCTAGTGCAG”: the binding signal is 11200 fluorescence intensity (a.u.).

For the sequence “CACCGCCGCAGCCCAAGCCCACCACCACCACCGCCGCCGCCGGAGTCACCTAGTGCAG”, the binding signal was 9060 fluorescence intensity (a.u.).

In the case of “TGTCAGCCTCGTCCGGCTTCATCCCGTTGCGTCCCATTTTCGGAGTCACCTAGTGCAG”, the binding signal is 17600 fluorescence intensity (a.u.).

Regarding “AGCCACCACAGCCATCGCCCGTTCTTCCCGCCGGCCTATCCGGAGTCACCTAGTGCAG”, the binding signal was 9990 fluorescence intensity (a.u.).

As to “CCGCCGCTCCACCGTCTCAGCCATCGCCACCGCCCGCAGCCGGAGTCACCTAGTGCAG”, the binding signal was 8400 fluorescence intensity (a.u.).

As to “GGCTTCATCACAGCATCCATCGCCGCCGGCCACCACCACCCGGAGTCACCTAGTGCAG”, the binding signal is 12700 fluorescence intensity (a.u.).

For the sequence “GCCGCTCACAGCCGTCTTCGCTTGCCCGCCGCCATCGCCACGGAGTCACCTAGTGCAG”, the binding signal was 17500 fluorescence intensity (a.u.).

Take “ACAGCTTGCCGCCACCACCACACCACGCCGCTCGCCGCCCCGGAGTCACCTAGTGCAG”: the binding signal is 8950 fluorescence intensity (a.u.).

For the sequence “CCGCCATCGCCGCCGCCATCCGTTGACCATGGCTTCAGCCCGGAGTCACCTAGTGCAG”, the binding signal is 18900 fluorescence intensity (a.u.).

Regarding “ACATCCCCGACCCGCCCCGCCTCACCGGTCATTCGCAGCCCGGAGTCACCTAGTGCAG”, the binding signal was 9440 fluorescence intensity (a.u.).

Turning to “GGCTTCCCGTTGCGCGCGCGTCCCATCCTCGCCGGCGCTTCGGAGTCACCTAGTGCAG”, the binding signal was 8470 fluorescence intensity (a.u.).

Consider “ATCTTTTCCGCTGTTGCTGCTCCTCCTTTCTCGCTCTCGCCGGAGTCACCTAGTGCAG”, for which the binding signal was 9750 fluorescence intensity (a.u.).

“AGGTTCTATGACAGTATTGCACCCGGTTTTGTCAGCTGACCGGAGTCACCTAGTGCAG”: the binding signal was 8600 fluorescence intensity (a.u.).

“CTCCCGTGTCCCATTTAAAACCTTCTTCTTCTTCTTCGCTCGGAGTCACCTAGTGCAG”: the binding signal is 8650 fluorescence intensity (a.u.).

For the sequence “CGCCACCACTGCTGCCATCGTCAACATCCTATATGATTTTCGGAGTCACCTAGTGCAG”, the binding signal is 13400 fluorescence intensity (a.u.).

As for “GTTGACTTTTTAGCACGTGTTTGACCGTTCGTCTTATTAACGGAGTCACCTAGTGCAG”, the binding signal is 9780 fluorescence intensity (a.u.).

For the sequence “CGTGTCGCACCACATCCAGCGTCCCACGGCCTACCACCGCCGGAGTCACCTAGTGCAG”, the binding signal is 8700 fluorescence intensity (a.u.).

Consider “ATATGTCTGACTTGTACTTTTATGTTATTTTTCCTCTAATCGGAGTCACCTAGTGCAG”, for which the binding signal is 13900 fluorescence intensity (a.u.).

Take “TCGGTGGGTGGTTGGGGATATTGCAAAAAGTATATAAAAACGGAGTCACCTAGTGCAG”: the binding signal is 15800 fluorescence intensity (a.u.).

“TTTAGACTTCTTCCAACTGGAATGCGTTTGACCCTAACCACGGAGTCACCTAGTGCAG”: the binding signal is 8180 fluorescence intensity (a.u.).

“ACCCGCCGTCGCTCTCCAACGCGCTCGTCGCGGCGTTCAACGGAGTCACCTAGTGCAG”: the binding signal is 8970 fluorescence intensity (a.u.).

“CACTCGCCACCGCCGCCCACCCGCAACTGCCGCCGACTCCCGGAGTCACCTAGTGCAG”: the binding signal is 10800 fluorescence intensity (a.u.).

As for “GTGATGTGCTGCAACCTCGCCGCCAGCCGCGCCCTGTGCGCGGAGTCACCTAGTGCAG”, the binding signal is 8560 fluorescence intensity (a.u.).

As for “GTTTGTCAAAAAGTCAACGGCGTCATATATTATACGGAGGCGGAGTCACCTAGTGCAG”, the binding signal was 18800 fluorescence intensity (a.u.).

As to “AATGTATAGGTGGTCCCGTGCTTTTGTATTGTGTTTGCGTCGGAGTCACCTAGTGCAG”, the binding signal is 10400 fluorescence intensity (a.u.).

As to “ATGGTGGGCTGTGGGTGCATGGTTTTGCTGGTCGCACCCACGGAGTCACCTAGTGCAG”, the binding signal was 11100 fluorescence intensity (a.u.).

For “TCTTGATTTTTGCATTAGTAGTAGTTGCGTCTTATATTTTCGGAGTCACCTAGTGCAG”, the binding signal was 12100 fluorescence intensity (a.u.).

Take “GTATTATTGTCCCTTACATTGCTAACTCAATGTTGTATTACGGAGTCACCTAGTGCAG”: the binding signal is 8130 fluorescence intensity (a.u.).

For the sequence “ATATATATATATATATATATATATATGCAGCAACAGGGCCCGGAGTCACCTAGTGCAG”, the binding signal is 17400 fluorescence intensity (a.u.).

“CCCTCCCTGGCCGTCGTGCCCGCCGCTGCTCGCCTTCGGCCGGAGTCACCTAGTGCAG”: the binding signal was 10100 fluorescence intensity (a.u.).

“AGGTCAACAACCAGTGTCAAGATCTGACCATGCAATTAGCCGGAGTCACCTAGTGCAG”: the binding signal is 17600 fluorescence intensity (a.u.).

Turning to “ACTTTTTAGTGCGTATTTGACTATTCGTCTTATTTAAAAACGGAGTCACCTAGTGCAG”, the binding signal was 9800 fluorescence intensity (a.u.).

Consider “ACTCTCTTCCTCACGACGCACCACGGGCTAGCCACTCCTACGGAGTCACCTAGTGCAG”, for which the binding signal is 8340 fluorescence intensity (a.u.).

Consider “GCGGGATGGGGAGGCGGCGCCGCGAGGAGGAGGGGATGGGCGGAGTCACCTAGTGCAG”, for which the binding signal was 11900 fluorescence intensity (a.u.).

Turning to “TTTTTTCTGTAAGGTGTCATATTTCTTCAATTGATGGATACGGAGTCACCTAGTGCAG”, the binding signal is 8340 fluorescence intensity (a.u.).

Consider “CCACTTGTACATATACAACTTGTTTTGTGGGGAGGGGTGTCGGAGTCACCTAGTGCAG”, for which the binding signal is 12700 fluorescence intensity (a.u.).

As to “TGAACGCTTCCCTGTGTTTGTGGTTACTGCCTTACTGGTTCGGAGTCACCTAGTGCAG”, the binding signal is 9210 fluorescence intensity (a.u.).

“GGGCATATTTCTCTATTTTTCTATTCCTATGGTTTGAAATCGGAGTCACCTAGTGCAG”: the binding signal is 9080 fluorescence intensity (a.u.).
